How the values were obtained:
Experiment in all cases: PBM binding z-score (relative to random genomic background probes); higher = stronger binding; sequences stand for … in GC…GCGATTGACAGCGTAGAATGAAGG
[1] = tested on: RARb homodimer (NR concentration 270 nM)
How it was run: (§1)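 Custom Agilent 4×180K protein-binding microarrays carried double-stranded probes. Their 34-nt variable regions held direct-repeat seeds, single-nucleotide variants, half-site ablations and random human genomic background sequences. Arrays were incubated 1 h with ligand-free nuclear receptor dimers in PBS pH 7.4, 2% milk, 0.02% Triton X-100, 1 mM DTT, 0.2 mg/mL BSA and 0.4 mg/ml salmon testes DNA. Antibodies against each partner (one per run) detected binding, and scanned fluorescence was regression-normalized. Binding z-scores use random background probes as reference.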

[2] = tested on: RARg:RXRa (NR concentration 270 nM, RXRa partner concentration 90 nM)
How it was run: as §1

[3] = tested on: RARg homodimer (NR concentration 270 nM)
How it was run: as §1

[4] = tested on: RXRa DBDmut IVT, anti-RXR (DBD mutation: RXRa K156A/R161A, NR concentration 90 nM)
How it was run: as §1

[5] = tested on: RXRa homodimer (NR concentration 180 nM)
How it was run: as §1

[6] = tested on: THRa:RXRa (NR concentration 90 nM, RXRa partner concentration 90 nM)
How it was run: as §1

[7] = tested on: THRa homodimer (NR concentration 90 nM)
How it was run: as §1

[8] = tested on: VDR homodimer (NR concentration 270 nM)
How it was run: as §1

| Sequence | PBM binding z-score [1] | PBM binding z-score [2] | PBM binding z-score [3] | PBM binding z-score [4] | PBM binding z-score [5] | PBM binding z-score [6] | PBM binding z-score [7] | PBM binding z-score [8] |
| --- | --- | --- | --- | --- | --- | --- | --- | --- |
| CAAACTAGGTCACAGAGGTCAAAGTGCGTGCGTA | 5.64 | 7.46 | 7.84 | 3.65 | 7.66 | 4.92 | 3.02 | 6.01 |
| CAAACTGGGTCACCGGAAGGTCAAAGTCCGCATG | 5.45 | 8.27 | 7.08 | 0.907 | 6.37 | 4.2 | 1.61 | 2.92 |
| ATCTCTAGGAAAAGTTCAGTGAAAGATCGATAGA | 2.13 | 1.53 | 1.87 | 1.03 | 0.695 | 0.532 | -0.316 | 1.66 |
| AAACCAAGGTGATCGTGAGGTCGTTGATACTAAC | 1.41 | 2.02 | 0.373 | 0.896 | 1.55 | 3.5 | 2.46 | 2.81 |
| AGAATGAGGTTACCAAAGATCCGGGAAACGCTTG | 0.848 | 1.96 | 1.65 | 1.05 | 2.5 | 2.61 | 0.714 | 0.252 |
| CCTAGCAGGCCAATCTGGCTCACTCAAGGCTTGA | -0.747 | -0.58 | -0.5 | -0.298 | -0.743 | -0.627 | -0.709 | -1.02 |
| AATACAGGGTCAGTAGGCCAGAGTAGGTACGAAT | 3.07 | 4.31 | 4.31 | 1.86 | 3.73 | 2.38 | 0.554 | 1.72 |
| ATCTCTAGGTAAAGATAGTTCCGTGAATGCAAAT | -0.314 | -0.154 | 0.427 | -0.0164 | 0.0158 | 0.316 | 0.233 | 0.309 |
| AGAATGAGGTTATTCAGATCAGGGAATTGCGGTC | 0.905 | 1.51 | 1.13 | 2.35 | 2.13 | 2.51 | 0.965 | 1.53 |
| ACTTGTTGGTCAGCTGAGGTCACACACAATTCGG | 4.48 | 4.18 | 4.01 | 1.38 | 3.99 | 5.15 | 5.03 | 3.16 |
| GCTAGTTGGGCAGTAAAAGGTCACACACCGGTCG | 5.15 | 5.03 | 4.7 | 0.364 | 5.38 | 3.49 | 1.62 | 1.66 |
| CCGACTGGGGCAAAGGCTACCATACTCAGTACGA | 0.592 | 0.577 | 0.501 | -0.632 | 0.387 | -0.182 | -0.604 | -0.299 |
| TCTTGTAGATCAATAGAGGTTAAGATAGTGCGCT | 1.21 | 0.947 | 0.501 | 0.749 | 1.75 | 2.51 | -0.429 | 0.0861 |
| CCGACTGGGGCAAAGTTTACCATACTCAGTACGA | 0.876 | 1.01 | 1.06 | 1.29 | 0.757 | 0.304 | -0.108 | 0.435 |
| CCTACTGAGCCAAAGGTCATTGATTCCAATGCTC | 4.56 | 5.34 | 4.83 | 2.32 | 5.76 | 3.33 | 1.26 | 3.3 |
| GCAGACAGGTGAAACGCAGGTAACTCTGGGTGGC | -0.101 | 0.724 | 0.0252 | -0.652 | 0.337 | 0.963 | -0.802 | -0.811 |
| TCGACTAGGTTAGTCGGGGCATTCAGCCAACATA | 0.379 | -0.0311 | -0.0411 | 0.284 | -0.049 | 1.1 | -0.279 | 0.492 |
| CGACCTAGGTCATTGACAGGACAGTGAATAGTAA | 3.01 | 5.2 | 4.67 | 2.83 | 3.09 | 3.2 | 0.892 | 1.47 |
| CCTACTGGGCCATCAGGTCATTCATATCAACGTT | 2.53 | 1.94 | 1.92 | 0.469 | 1.3 | 3.03 | 3.02 | 2.34 |
| CGTCCAAGGTCAGAGAGGTCAGCGAATGCCGAGT | 5.53 | 6.82 | 7.65 | 3.12 | 6.52 | 4.47 | 2.86 | 5.7 |
| ATATGTAGGTTAAGGGTCATACAGGTTGGTTCGC | 4.12 | 5.01 | 3.57 | 2.4 | 6.23 | 3.48 | 1.48 | 4.2 |
| ACTTTTAGTTGACTTAGGGCAACCGATACGACGC | 1.37 | 1.1 | 1.22 | 1.12 | 0.756 | 1.64 | 0.763 | 0.282 |
| ATCTCTAGGTACGACTCAGTTCAGTGAAGAACGC | 0.848 | 0.255 | 0.331 | 1.19 | 0.123 | 0.879 | 0.878 | 2.02 |
| CGTCAAAGTTCAACTAAGGTAACGTACAGCACGC | 4.47 | 6.1 | 6.82 | 4.86 | 5.14 | 5.27 | 2.13 | 4.15 |
| ATATATAGGTTACATCCGGGTCATTCAGGCTATG | 3.34 | 4.2 | 2.64 | 1.57 | 3.51 | 4.03 | 2.74 | 3.65 |
| CGTCCAAGGGCAAGGTCAGTGAAAGAGACTCGAA | 3.82 | 3.23 | 4.43 | 1.07 | 2.23 | 2.9 | 1.11 | 1.21 |
| TAGCCTAGGTCAGATCGGGCCAGCATACGCTATA | 2.06 | 2.68 | 3.52 | -0.834 | 1.72 | 4.27 | 0.0653 | -0.746 |
| ACTCAGAGGACAAAGGTCAGAGCTACGCCAGTGA | 4.56 | 6.51 | 5.89 | 1.84 | 6.06 | 3.44 | 0.705 | 1.43 |
